The list is not random: actives were taken first. Their share in the collection is about 5.7%.
KB-V1 MDR tox: kills drug-selected multidrug resistant KB-V1 cells. actives 3.4% (n = 400,000). Potency, µM (doses to about 46.1 µM), usual class: cytotoxic. AID 1347076. KB-V1 MDR cells viability, CellTiter-Glo, 72 h; further: nearly all actives have a fitted effect of over 60% in size
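Luminescent ATP read-out (CellTiter-Glo, 10 min) measures survival of drug-selected KB-V1 MDR cells after 72 h, 37 degrees C compound exposure. Medium: phenol-red-free DMEM, 10% FBS. Values from fitted concentration-response curves.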
HT1080 IDH1KD tx: toxicity to HT-1080 IDH1 knockdown cells (counter line); HT-1080 IDH1 knockdown viability, ATP luminescence, 48 h; Potency, µM (doses to about 46.1 µM), inactives show at the highest dose activity, negative = toxicity, actives largely listed as cytotoxic; actives 2% (n = 360,000);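 further: 0% = DMSO wells and -100% = cell-free medium wells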
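Knockdown cells (IDH1KD HT-1080) received compounds 2 h after plating at 750 cells/well and were kept 48 h at 37 °C in 5% FBS RPMI. A CellTiter-Glo luminescence read gave % activity for curve fitting.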
KB-3-1 cytotox: kills parental KB-3-1 adenocarcinoma cells; KB-3-1 viability, CellTiter-Glo ATP luminescence, 72 h; actives 1.4% (n = 400,000); AID 1347075; Potency, µM (top dose mostly 46.1 µM), actives largely listed as cytotoxic; further: nearly all actives have a fitted effect of over 60% in size
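KB-3-1 parental drug-naive adenocarcinoma cells in DMEM/10% FBS, incubated 72 h at 37 C with pin-transferred compounds across a concentration series. Viability by CellTiter-Glo luminescence; concentration-response curves fitted after normalization.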
HT1080-NT tox: kills 2HG-producing HT-1080-NT fibrosarcoma cells | HT-1080-NT fibrosarcoma viability, CellTiter-Glo ATP luminescence, 48 h | Potency, µM (highest dose often 46.1 µM), for inactives: top-dose activity, negative = less viability, usual class: cytotoxic | actives 1.6% (n = 360,000);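 further: NT is the 2HG producing partner of a matched IDH1 knockdown line; 0% = DMSO-treated cells and -100% = media-only wells without cells; nearly all actives have a fitted effect of over 55% in size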
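Luminescent CellTiter-Glo readout after 48 hours of compound exposure at 37 degrees C defined viability of HT-1080-NT cells. Activity was normalized to DMSO wells and cell-free media wells; concentration-response curves were fitted and assigned curve classes.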
Starred values were filed as active, the others as inactive; i = inactive; ? = inconclusive; . = no result shown; [ ] = remark or other dose. The call rests on the fitted dose curve; in most records, active means well fitted curve in the direction sought with a large enough effect; inconclusive means small, poorly fitted or top-dose-only effect, or another doubt; inactive means no such curve, though single readings can be large; an effect the other way counts as inactive or inconclusive. Unless noted, on the % scale 0 is the no-effect control and ±100 the full control effect; potency means the concentration at half of the fitted maximal effect.

SMILES	KB-V1 MDR tox	HT1080 IDH1KD tx	KB-3-1 cytotox	HT1080-NT tox
CCCCNC(=O)Cn1cnc2c(cnn2-c2ccc(C)c(C)c2)c1=O	i	2%	i	10%
FC(F)(F)c1nc2ccccc2n2c(-c3ccc(Cl)cc3Cl)nnc12	?	?	18µM*	?
OCCCNc1ncnc2c1cnn2-c1ccc(Cl)cc1	i	2%	i	9%
COc1ccc(OCC(O)CN2CCN(c3ccccc3)CC2)cc1 (stereo unspecified)	i	10%	i	17%
CCCn1c(SCC(=O)N2c3ccccc3CCc3ccccc32)nc2c1c(=O)n(C)c(=O)n2C	4.1µM*	1%	i	8%
CC(=O)c1ccc(NC(=O)Cn2c3ncccc3c(=O)n2-c2ccc(C)cc2)cc1	?	.	i	.
CCCCn1c(SCc2ccc(C(=O)OC)o2)nc2cc(S(N)(=O)=O)ccc21	?	-4%[9.24 µM]	18µM*	?
O=c1cc(-c2ccccc2)[nH]c2ccccc12	?	2.3µM*	0.65µM*	?
O=C(NCc1ccc(F)cc1)c1ccc2c(c1)nnn2C1CCCC1	i	.	i	.
CCN(CC)P(=O)(Nc1ccc(C)cc1Br)c1ccc(N(C)C)cc1NC(=O)c1ccco1 (stereo unspecified)	18µM*	-9%	?	-10%
Cc1ccc2nc(C(C)(C)C)c(Cc3cccc(Cl)c3)n2c1	i	?	i	16µM*
C=C(C)CCC1(C)NC(=O)N(c2ccccc2)N1 (stereo unspecified)	i	15µM*	i	9.2µM*
CC(=O)Nc1ccc(-c2ccnc3c2CC(C(=O)Nc2ccc4c(c2)OCO4)O3)cc1 (stereo unspecified)	?	15µM*	?	?
CCOc1cc(/C=C\[N+](=O)[O-])ccc1OCC(=O)Nc1ccccc1C	i	6.5µM*	i	2.9µM*
Cc1ccc(Nc2nc(NCc3ccco3)nc3nccnc23)cc1C	i	.	i	.
COCCCNC(=O)C1CCN(C(=O)Nc2ccc(Cl)cc2)CC1	i	1%	i	4%
O=C1/C(=C/c2cccnc2)CC/C1=C\c1cccnc1	i	-9%	?	-21%
O=C(NCCc1ccccn1)c1cc(-c2ccc(Cl)c(Cl)c2Cl)nc2ccccc12	5.8µM*	?	?	-3%
CCC(=O)N1CCc2cc(S(=O)(=O)CCC(=O)N3CCN(c4ccccc4Cl)CC3)ccc21	i	.	i	.
CCOc1cccc(-c2cc(-c3n[nH]c(=S)n3CC)c3ccccc3n2)c1	9.2µM*	-3%	i	-6%
COc1ccc(C(C)(O)c2nc(-c3cncnc3)cs2)cc1 (stereo unspecified)	i	2%	i	15%
O=C(c1cc(-c2cccc(O)c2)on1)N1CCN(C(c2ccccc2)c2ccccc2)CC1	?	?	18µM*	?
Cc1ccc(-n2ncc3c(NCCc4ccccc4)ncnc32)cc1Cl	i	.	i	.
CCCCCSc1ncnc2c1sc1nc(N3CCOCC3)c3c(c12)CCCC3	i	.	i	.
CCOc1cc(-c2c(C)c(C)nc(N)c2C#N)ccc1O	i	-6%	i	-1%
SMILES	KB-V1 MDR tox	HT1080 IDH1KD tx	KB-3-1 cytotox	HT1080-NT tox
COc1ccc2[nH]c3c(N4CCN(Cc5ccc6c(c5)OCO6)CC4)ncnc3c2c1	?	?	?	21µM*
COc1ccc(-c2oc3ncn4nc(COc5ccccc5C)nc4c3c2-c2ccc(OC)cc2)cc1	i	.	i	.
COc1ccc(OC)c(CCNC(=O)Cn2nc(C)n3c(cc4sccc43)c2=O)c1	i	.	i	.
Cc1ccc(CN(C)C(=O)c2ccccc2Oc2ccccc2)o1	21µM*	-6%	i	-6%
CCC(C)(C)NC(=O)C(c1ccco1)N(C(=O)c1csnn1)c1cccc(F)c1 (stereo unspecified)	16µM*	-2%	i	-10%
CN(C)S(=O)(=O)c1cccc(NC(=O)CSc2nnnn2-c2ccccc2)c1	10µM*	-3%	i	?
C[C@@H]1CN([C@@H](C)CO)C(=O)CCCn2nncc2CO[C@H]1CN(C)C(=O)CCC(F)(F)F	i	9%	i	0%
CCCOc1nc2c(c(=O)n(C)c(=O)n2C)n1C	i	10%	i	17%
CCN(CC)CCN1CCN(c2cncc(-c3ccc4ccccc4c3)n2)CC1	?	16µM*	?	23µM*
O=C(c1ccc(S(=O)(=O)N2CCCCC2)cc1)N1CCN(Cc2ccc3c(c2)OCO3)CC1	2.6µM*	-1%	?	-1%
COc1cc2c(cc1NC(=O)CSc1ccc(C)cc1)oc1ccccc12	i	6%	i	0%
COc1ccc(Cl)cc1NC(=O)CSc1ccc2nnc(CCNS(=O)(=O)c3ccccc3)n2n1	i	.	i	.
N#C/C(=C/c1ccc(Sc2nc3ccccc3[nH]2)o1)c1cccc(F)c1	7.3µM*	?	i	?
Cc1csc(NC(=O)c2sc3nc(-c4cccs4)ccc3c2N)n1	21µM*	?	i	-9%
COc1ccccc1-c1nc2n(n1)C(c1ccccc1Cl)C(C(=O)Nc1cccnc1)=C(C)N2 (stereo unspecified)	i	.	i	.
COc1ccc(-c2csc(C(O)(c3ccccc3)C(F)(F)F)n2)cc1 (stereo unspecified)	i	?	i	?
Cc1sc(NC(=O)c2ccco2)c(CN2CCN(c3ccc(F)cc3)CC2)c1C	?	-13%	i	-2%
Cc1ccc(Nc2nc(N)nc(CSCCO)n2)cc1	i	2%	i	-7%
Cc1ccc(C2(c3ccccc3)NC(=O)N(CC(=O)N3CC(=O)Nc4ccccc43)C2=O)cc1C (stereo unspecified)	i	-22%	i	0%[9.24 µM]
COc1ccc(OCC(O)Cn2c(=N)n(CCN3CCCCC3)c3ccccc32)cc1 (stereo unspecified)	i	?	?	18µM*
CC(C)C[C@H]1CN([C@@H](Cc2ccc(O)cc2)CN2CCC[C@@H]2CN2C(=S)NC[C@@H]2Cc2ccccc2)C(=S)N1CC1CCCCC1	i	-18%	?	-24%
O=C(NCc1cc(C(F)(F)F)cc(C(F)(F)F)c1)C1CC(c2ccccc2C(F)(F)F)=NO1 (stereo unspecified)	?	-1%	i	0%
O=[N+]([O-])c1ccc(O)c(/C=N/Nc2ccc(Cl)nn2)c1	i	0.21µM*	?	?
